MITF primary = human MITF inhibition, primary screen; O75030; AlphaScreen MITF homodimerization, bead proximity signal; inhibition, % at 2.6 µM; 650,000 compounds, 0.91% hits; AID 1259374; in the data active = inhibition above about 50%;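 note: 0% = vehicle wells with protein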
GPR151 ag = human GPR151 activation. Q8TDV0. PathHunter beta-arrestin GPR151 cells, luminescence. activation, % at 11.2 µM. 650,000 compounds, 1% hits. AID 1508602; in the data active = activation above about 4.9%;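 note: 0% = median of compound wells and 100% = cells with positive control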
Target sequence (Q8TDV0 whole entry, looked up): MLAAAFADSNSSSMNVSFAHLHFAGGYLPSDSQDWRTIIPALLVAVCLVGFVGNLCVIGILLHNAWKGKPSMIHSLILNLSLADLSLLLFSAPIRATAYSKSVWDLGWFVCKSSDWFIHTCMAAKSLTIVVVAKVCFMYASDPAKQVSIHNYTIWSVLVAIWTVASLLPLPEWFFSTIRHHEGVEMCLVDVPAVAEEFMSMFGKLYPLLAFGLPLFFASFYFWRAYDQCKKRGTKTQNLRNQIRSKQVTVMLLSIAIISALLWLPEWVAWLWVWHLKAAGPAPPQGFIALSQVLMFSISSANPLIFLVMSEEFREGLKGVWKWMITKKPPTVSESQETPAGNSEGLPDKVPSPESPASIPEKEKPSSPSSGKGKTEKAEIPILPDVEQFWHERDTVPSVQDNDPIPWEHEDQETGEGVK
TEAD-YAP inh = TEAD-YAP interaction inhibition. HEK-TIYL cells, TEAD-Gal4/YAP UAS-luciferase luminescence. inhibition, % at 9.12 µM. 640,000 compounds, 1.4% hits; in the data active = inhibition above about 32%;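 note: 0% = median of test compound wells and 100% = reference inhibitor wells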
FBW7 activator = human FBW7 E3 ligase activation, primary screen; Q969H0; normalized activity (activation), % at 26.1 µM; AID 1259310; 650,000 compounds, 0.13% hits; AlphaScreen FBW7–phospho-cyclin E peptide binding, activator screen; in the data active = normalized activity above about 1.9%;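 note: purified mutant Fbw7 with reduced substrate affinity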
* marks the source's active call; other numbers are inactive results; nt = no result given. Hits are enriched below; roughly 3.5% of the tested compounds scored in any of these assays.

SMILES | MITF primary | GPR151 ag | TEAD-YAP inh | FBW7 activator
CC(NC(=O)CSc1ccc(F)cc1)c1ccccc1 (stereo unspecified) | -6 | 3 | 0 | 0
COc1ccc(-c2nnc(SCC(=O)NCc3cccs3)nc2-c2ccc(OC)c(OC)c2)cc1OC | 3 | 3 | 56* | 0
CCCCOC(=O)c1ccc(NC(=O)CN2C(=O)c3ccccc3S2(=O)=O)cc1 | -1 | 2 | 0 | 0
CCN(Cc1ccccc1)S(=O)(=O)c1ccc(-n2cnnn2)c(C)c1 | 11 | 0 | 1 | 0
COc1cccc(/C=N\Nc2cc(C)nc(-c3ccccc3O)n2)c1O | 8 | 0 | 39* | 0
CC1=CC2=NC(=O)/C(=C\c3cc(C)n(-c4ccc(Cl)cc4)c3C)C(=N)N2O1 | 3 | 0 | 13 | 0
COc1cc(CNCCCN(C)C)ccc1OCc1ccc(F)cc1Cl | -23 | -1 | 34* | 0
C=CCOC(=O)C1=C(C)NC(C)=C(C(=O)OCC=C)C1c1ccc(-c2ccccc2Cl)o1 | -11 | 0 | -1 | 0
Cc1ccc(-c2nc(O)c(C3=c4cc([N+](=O)[O-])ccc4=NC3=O)s2)cc1 | 3 | -1 | 14 | 0
Cc1nnc(Nc2ccc(N3CCCCC3)cc2)[nH]c1=O | 1 | 1 | 1 | 0
CC(C)CCNC(=O)CC1Nc2c3ccccc3nc(=S)n2C1=O (stereo unspecified) | -3 | -1 | 2 | 0
COc1cc(C(=O)N2CCN(c3ccc(-n4nc(C)c(C)c4C)nn3)CC2)cc(OC)c1OC | 2 | -1 | 8 | 0
Cc1ccc(NS(=O)(=O)c2ccc(NS(=O)(=O)c3ccc4c(c3)OCCO4)cc2)cc1C | 1 | -2 | 4 | 0
Cc1cccc(C)c1N=C1NC(=O)C(CC(=O)O)S1 (stereo unspecified) | 10 | 2 | 11 | 0
COc1cccc(/C=C/C(=O)c2c(C)cc(C)[nH]c2=O)c1O | 2 | 0 | 1 | 0
Oc1c(CN2CCN(c3cccc(C(F)(F)F)c3)CC2)cc(Br)c2cccnc12 | 1 | 0 | 37* | -1
COc1ccc(C(=O)/C=C/c2ccc(-c3cccc(Cl)c3)o2)cc1 | 12 | -1 | -4 | 0
CCCNC(=O)c1cc(S(=O)(=O)N2CCc3ccccc32)cn1C | -6 | 3 | 32* | 0
COc1cc(OC)cc(-c2n[nH]c(=S)n2-c2ccc(C(=O)O)cc2)c1 | 0 | 4 | 5 | 0
O=C(O)c1ccccc1Nc1cccc(OCc2ccc3ccccc3n2)c1 | 12 | 0 | 46* | 0
N#Cc1ccccc1OCC(=O)NC(=O)NC1CCCC1 | -2 | -6 | 62* | 0
O=C(NCc1cccnc1)c1cccc(N2CCc3ccccc3C2)c1 | 6 | -1 | -1 | 0
Cc1ccc2oc(-c3cc(NC(=O)c4ccc(F)cc4)ccc3O)nc2c1 | 10 | 0 | 1 | 0
O=C(CN1CCC(N2CCCCC2)CC1)Nc1ccc2c(c1)OCCO2 | 7 | 2 | -6 | 0
O=C(c1cc(=O)c2ccccc2o1)N1CCCC1 | 1 | 1 | 16 | 0
SMILES | MITF primary | GPR151 ag | TEAD-YAP inh | FBW7 activator
COc1ccc(/C=C2\SC(=N)N(C)C2=O)cc1OC | 9 | 0 | -8 | 0
CCOc1cccc(/C=N\NC(=O)c2cccnc2)c1O | 59* | -1 | 31 | -1
COc1ccc(-n2ncnc2-c2cccc(-n3ncc4cc(Nc5ccccc5F)ccc43)c2)cc1 | 7 | 2 | 38* | 0
CNC(=O)/C(C#N)=C/c1ccc(-c2ccc(Cl)c(Cl)c2)o1 | 9 | 0 | -5 | 1.9*
Cc1cc(C(=O)N(CC2CCCO2)c2nc3c(F)cccc3s2)no1 (stereo unspecified) | -11 | 0 | -5 | 0
CCn1cccc(-c2nnc(SCC(=O)Nc3ccc(C)c(Cl)c3)n2C)c1=O | -4 | -1 | 1 | 0
O=C(CSc1nnc2ccc(-c3ccc(F)cc3)nn12)NCc1ccccc1 | 9 | -1 | 41* | 0
CC1CCN(c2nc(-c3ccc(Br)cc3)cs2)CC1 | -10 | 0 | -6 | 0
O=C(Cn1ncc2c(=O)oc3ccccc3c21)N1CCN(C2CCCCC2)CC1 | 4 | 5 | 4 | 0
CC1C/C(=C/c2ccccn2)C(=O)/C(=C/c2ccccn2)C1 (stereo unspecified) | 1 | 1 | 80* | 0
CCCNC(=O)c1cc(-c2ccc(Br)cc2)on1 | -19 | -1 | -50 | 0
COc1ccccc1C(=O)Nc1noc2ccccc12 | 15 | -5 | 27 | 0
Cc1cc(C)c2c3c1C1C=CCC1CN3C(C(=O)O)C1CC=CC21 (stereo unspecified) | 25 | 0 | -2 | 2.5*
O=C(Nc1ccc(Oc2ccccc2)cc1)N1CCCC(N2CCOCC2)C1 (stereo unspecified) | 13 | -1 | 13 | 0
CCOc1ccccc1N1C(=O)NC2CC1(C)Oc1ccc(Br)cc12 (stereo unspecified) | -21 | 0 | -2 | 3.3*
NS(=O)(=O)c1ccc(N=Nc2ccc(O)c3ncccc23)cc1 | 80* | -1 | 24 | -1
CCC1Oc2ccc(C)cc2N(CC(=O)O)C1=O (stereo unspecified) | 2 | 0 | 1 | 0
CCOc1ccc(S(=O)(=O)N(CC(=O)Nc2cccc(OC)c2)c2ccccc2)cc1 | -3 | -2 | 3 | 0
COc1cc(C(=O)N2N=C(C)CC2(O)C(F)(F)F)ccc1O (stereo unspecified) | 0 | 0 | -15 | 0
CC(=O)Nc1ccccc1NS(=O)(=O)c1ccc2ccccc2c1 | 9 | 1 | 53* | 1
COc1ccc(O)c(/C=N/NC(=S)Nc2cccnc2)c1 | 91* | -2 | -11 | 0
O=C1C(c2ccnc3ccccc23)=C(O)c2ccccc21 | -12 | -2 | 53* | 0
N#C/C(C(=O)Oc1ccccc1)=C1/C=CC=CN1 | -7 | -3 | -44 | 0
O=C(Nc1ccc(Br)cn1)Nc1ccccc1C(F)(F)F | 3 | 0 | 3 | 0
CCOc1cccc(/C=N/NC(=O)c2[nH]nc(-c3ccccc3)c2C)c1O | 13 | -1 | 48* | 0
SMILES | MITF primary | GPR151 ag | TEAD-YAP inh | FBW7 activator
Cc1ccc2onc(CNC(=O)Nc3ccccc3F)c2c1 | 3 | 0 | -12 | 0
CCOc1ccccc1OCC(=O)N/N=C/c1ccc(O)c([N+](=O)[O-])c1 | 0 | 0 | 55* | 0
CC(C)C(=O)N1CCC[C@@H](Cn2nc(-c3cccs3)ccc2=O)C1 | -4 | 1 | 69* | 0
CC(C)(C)CC(C)(C)c1ccc(OCCOCC[N+](C)(C)Cc2ccccc2)cc1 | 6 | 2 | 54* | 0
CCN(c1ccccc1)S(=O)(=O)c1ccc(OC)c(N)c1 | -7 | -1 | 52* | 0
CCCNc1nc(Nc2ccc3ncccc3c2)nc2c1ncn2-c1ccsc1 | -1 | 1 | 48* | 0
COc1cccc(C2=CC(c3ccccc3C)n3nnnc3N2)c1 (stereo unspecified) | -6 | -1 | 44* | 0
COc1cc(C)ccc1OCCCOc1ccccc1C(=O)O | -11 | -1 | 37* | 1
Cc1cc(C(=O)N/N=C/c2ccc(O)c(O)c2O)c(C)o1 | 53* | -3 | 2 | -1

High-throughput results from PubChem.
